Several values for one entry are separate records, joined by “and”; a condition that tells them apart may be missing. Equal entries are not always repeated. Records with an inconclusive call do not appear. Activity calls are given as the source filed them. Unless noted, calls follow the shape of the dose curve; as a rule, active = well fitted curve in the direction sought with a large enough effect in the repeat runs; inconclusive = weak or mixed curves; inactive = no such curve, though single readings can be large; an effect the other way counts as inactive or inconclusive.
Key:
[1] = molecular target: Thyrotropin-releasing hormone receptor (Homo sapiens) (UniProt P34981); experiment: qHTS assay to identify small molecule agonists of the thyrotropin-releasing hormone receptor (TRHR) signaling pathway (AID 1346891; calls by dose curve; also: series mostly up to about 58 µM)
How it was run: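 Screening of agonists relied on calcium signalling in HEK293 cells expressing human TRHR: dye loading 2 h at 37 °C preceded compound addition and a 3-min fluorescence time course.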

[2] = Human pregnane X receptor (PXR) small molecule agonists, qHTS cell viability counter screen (AID 1346977); also: nearly all actives have a fitted effect of over 50% in size; also: potency is read from the fitted curve at half-maximal effect
How it was run: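 Tox21 qHTS format; PXR-Luc HepG2, 2,000/well, charcoal-stripped FBS 5%. Cpd exposure 24hr. Read: CellTiter-Fluor fluorescence, multiplexed with luciferase.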

[3] = Caspase-3/7 induction in HepG2 cells by small molecules, qHTS assay (AID 1346978); also: nearly all actives have a fitted effect of over 15% in size; also: potency is read from the fitted curve at half-maximal effect
How it was run: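 Caspase-3/7 induction was measured by Caspase-Glo 3/7 luminescence (30 min, room temperature) after a 17 hr compound exposure of wild-type HepG2 cells seeded at 2,000 per well and pre-incubated 5 hr.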

[4] = Caspase-3/7 induction in CHO-K1 cells by small molecules, qHTS cell viability counter screen (AID 1346979); also: nearly all actives have a fitted effect of over 35% in size; also: potency is read from the fitted curve at half-maximal effect
How it was run: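 CellTiter-Fluor viability check, qHTS format: wild-type CHO-K1, 16hr compound treatment, 1hr reagent incubation, fluorescence read.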

[5] = Caspase-3/7 induction in CHO-K1 cells by small molecules, qHTS assay (AID 1346980); also: nearly all actives have a fitted effect of over 15% in size; also: potency is read from the fitted curve at half-maximal effect
How it was run: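 Luminescent Caspase-Glo 3/7 read (30min, room temperature) quantified apoptosis induction. Cells were wild-type CHO-K1, treated with compound for 17hr at 37 C and 5% CO2.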

[6] = Caspase-3/7 induction in HepG2 cells by small molecules, qHTS cell viability counter screen (AID 1346981); also: nearly all actives have a fitted effect of over 30% in size; also: potency is read from the fitted curve at half-maximal effect
How it was run: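 Cell viability is measured as a cytotoxicity counter screen alongside the Caspase-Glo 3/7 readout in identical wells. Wild-type HepG2 cells are treated with test compounds for 16 hr at 37 C before CellTiter-Fluor addition and a 1-hr incubation.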

[7] = molecular target: Nuclear receptor subfamily 1 group I member 2 (Homo sapiens) (UniProt O75469); experiment: Human pregnane X receptor (PXR) small molecule agonists, qHTS assay (AID 1346982); also: nearly all actives have a fitted effect of over 35% in size; also: potency is read from the fitted curve at half-maximal effect
How it was run: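 Cells: HepG2 stably carrying PXR-Luc. Medium held 5% charcoal-stripped FBS. Compounds in DMSO added after 5 hr plating, incubated 24 hr, then luminescence quantified with ONE-Glo.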

[8] = molecular target: Nuclear receptor subfamily 1 group I member 2 (Rattus norvegicus) (UniProt Q9R1A7); experiment: Rat pregnane X receptor (rPXR) activation by small molecules, qHTS assay (AID 1346983); details: rPXR luciferase reporter cells, One-Glo luminescence, 24 h; max activation: stronger effect = higher value; also: nearly all actives have a fitted effect of over 20% in size
How it was run: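 Luminescent readout (One-Glo luciferase, 30 min room temperature) followed 24 hr compound treatment at 37 C of rPXR cells plated 2,000 per well and preincubated 5hr; qHTS format with compounds delivered in DMSO.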

[9] = molecular target: Nuclear receptor subfamily 1 group I member 2 (Homo sapiens) (UniProt O75469); experiment: CYP3A4 induction through human pregnane X receptor (PXR) by small molecules, qHTS assay (AID 1346984); also: nearly all actives have a fitted effect of over 40% in size
How it was run: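 Quantitative HTS in DPX-2 cells, i.e. HepG2 transfected with PXR response element and CYP3A4-promoter luciferase. Compounds in DMSO incubated 24hr at 37C; then P450-Glo CYP3A4 substrate, 3uM final, 3hr; One-Glo luminescence.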

[10] = molecular target: Nuclear receptor subfamily 1 group I member 2 (Homo sapiens) (UniProt O75469); experiment: Human pregnane X receptor (PXR) activation by small molecules, qHTS assay (AID 1346985); also: nearly all actives have a fitted effect of over 40% in size
How it was run: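 DPX-2 cells (HepG2 co-transfected with a PXR response element and a CYP3A4-promoter luciferase construct) were seeded at 2,000 per well, rested 5 hr at 37C, then exposed to DMSO-dissolved compounds for 24 hr. Activation was read as luciferase luminescence.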
% is scaled to controls: 0 for no effect and ±100 for the full control effect.

Sequence of Nuclear receptor subfamily 1 group I member 2 (Homo sapiens) (O75469 whole entry, looked up): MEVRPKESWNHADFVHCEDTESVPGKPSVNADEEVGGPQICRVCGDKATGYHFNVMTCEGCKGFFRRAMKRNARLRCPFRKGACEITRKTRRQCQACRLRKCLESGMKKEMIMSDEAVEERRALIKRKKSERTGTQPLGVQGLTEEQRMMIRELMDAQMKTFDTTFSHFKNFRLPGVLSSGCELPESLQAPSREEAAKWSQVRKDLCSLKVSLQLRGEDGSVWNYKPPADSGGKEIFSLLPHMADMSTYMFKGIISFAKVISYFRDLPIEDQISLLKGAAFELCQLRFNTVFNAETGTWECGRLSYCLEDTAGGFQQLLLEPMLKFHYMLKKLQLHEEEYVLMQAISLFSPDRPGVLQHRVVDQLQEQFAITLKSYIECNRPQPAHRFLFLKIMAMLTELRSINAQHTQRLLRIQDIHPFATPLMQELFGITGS
Sequence of Nuclear receptor subfamily 1 group I member 2 (Rattus norvegicus) (Q9R1A7 whole entry, looked up): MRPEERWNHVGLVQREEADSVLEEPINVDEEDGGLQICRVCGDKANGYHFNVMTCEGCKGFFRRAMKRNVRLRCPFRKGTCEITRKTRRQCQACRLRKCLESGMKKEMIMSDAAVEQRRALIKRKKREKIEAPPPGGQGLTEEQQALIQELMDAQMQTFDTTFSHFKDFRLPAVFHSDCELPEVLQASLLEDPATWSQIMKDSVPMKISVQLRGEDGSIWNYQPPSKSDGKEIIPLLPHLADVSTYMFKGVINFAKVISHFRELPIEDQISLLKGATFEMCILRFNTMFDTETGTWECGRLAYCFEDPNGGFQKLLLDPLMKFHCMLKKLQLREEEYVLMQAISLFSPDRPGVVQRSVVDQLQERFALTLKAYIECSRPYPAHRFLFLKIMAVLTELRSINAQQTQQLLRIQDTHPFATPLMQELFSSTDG
Sequence of Thyrotropin-releasing hormone receptor (Homo sapiens) (P34981 whole entry, looked up): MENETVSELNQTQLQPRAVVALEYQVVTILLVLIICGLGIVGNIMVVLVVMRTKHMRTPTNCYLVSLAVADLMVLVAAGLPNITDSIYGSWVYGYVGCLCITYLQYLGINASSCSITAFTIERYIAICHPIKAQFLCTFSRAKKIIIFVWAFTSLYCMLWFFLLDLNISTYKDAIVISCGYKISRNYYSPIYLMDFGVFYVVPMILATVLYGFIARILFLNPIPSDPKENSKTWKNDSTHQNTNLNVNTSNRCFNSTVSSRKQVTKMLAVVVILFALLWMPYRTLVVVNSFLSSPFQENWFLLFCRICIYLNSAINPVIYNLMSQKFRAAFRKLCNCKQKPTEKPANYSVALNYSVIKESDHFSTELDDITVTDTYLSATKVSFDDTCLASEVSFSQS

CCCC1CCCC(=O)O1 (configuration not stated)
inactive: outcome [1] | Potency [2] | Potency [3] | Potency [4] | Potency [5] | Potency [6] | Potency [7]

C=C[Si](OCC)(OCC)OCC
inactive: outcome [1] | Potency [2] | Potency [3] | Potency [4] | Potency [5] | Potency [6]

O=C(O)c1c2ccccc2cc2ccccc12
inactive: outcome [1] | Potency [2] | Potency [3] | Potency [4] | Potency [5] | Potency [6] | Potency [7]

CCN(CC)CC(=O)OCC(=O)[C@@]1(O)CC[C@H]2[C@@H]3CCC4=CC(=O)CC[C@]4(C)[C@H]3[C@@H](O)C[C@@]21C
inactive: outcome [1] | Potency [2] | Potency [3] | Potency [4] | Potency [5] | Potency [6]

Cc1cc(N)n(-c2ccccc2)n1
inactive: outcome [1] | Potency [2] | Potency [3] | Potency [4] | Potency [5] | Potency [6]

CC(C)=CCCC(C)C=O (configuration not stated)
inactive: outcome [1] | Potency [2] | Potency [3] | Potency [4] | Potency [5] | Potency [6] | Potency [7]

Nc1ccc(-c2ccc(F)cc2)cc1
active: Potency [7] 30.6 µM
inactive: outcome [1] | Potency [2] | Potency [3] | Potency [4] | Potency [5] | Potency [6]

CC(CCl)OC(C)CCl (configuration not stated)
inactive: outcome [1] | Potency [2] | Potency [3] | Potency [4] | Potency [5] | Potency [6] | Potency [7]

O=S(=O)(O)c1cc(Cl)c(Cl)cc1Cl
inactive: outcome [1] | Potency [2] | Potency [3] | Potency [4] | Potency [5] | Potency [6] | Potency [7]

Cc1nc(C)c(C)nc1C
inactive: outcome [1] | Potency [2] | Potency [3] | Potency [4] | Potency [5] | Potency [6] | Potency [7]

C=Cc1ccc(C=C)cc1
inactive: outcome [1] | Potency [2] | Potency [3] | Potency [4] | Potency [5] | Potency [6] | Potency [7]

CO[C@@H]1COCC[C@@H]1N[C@@H]1CC[C@@](C(=O)N2CCc3ncc(C(F)(F)F)cc3C2)(C(C)C)C1
inactive: outcome [1] | Potency [2] | Potency [3] | Potency [4] | Potency [5] | Potency [6] | Potency [7]

O=C(OC1C[C@H]2CC[C@@H](C1)[N+]21CCCC1)C(O)(c1ccccc1)c1ccccc1 (some centres not stated)
inactive: outcome [1] | Potency [2] | Potency [3] | Potency [4] | Potency [5] | Potency [6] | Potency [7] | max activation [8] -1.51% | Potency [9] | Potency [10]

NC(=O)c1ccccc1C(N)=O
inactive: outcome [1] | Potency [2] | Potency [3] | Potency [4] | Potency [5] | Potency [6] | Potency [7]

CC(C)=CCC/C(C)=C/C=N/O
inactive: outcome [1] | Potency [2] | Potency [3] | Potency [4] | Potency [5] | Potency [6]
active: Potency [7] 34.4 µM

O=C(OCCN1CCOCC1)c1cccnc1Nc1cccc(C(F)(F)F)c1
active: Potency [7] 26.6 µM
inactive: outcome [1] | Potency [2] | Potency [3] | Potency [4] | Potency [5] | Potency [6]

CCC(C)C1N=C(C)C(C)S1 (configuration not stated)
inactive: outcome [1] | Potency [2] | Potency [3] | Potency [4] | Potency [5] | Potency [6]
active: Potency [7] 34.4 µM

CCOc1ccc2c(c1)C(C)CC(C)(C)N2 (configuration not stated)
active: Potency [7] 34.4 µM
inactive: outcome [1] | Potency [2] | Potency [3] | Potency [4] | Potency [5] | Potency [6]

COc1ccc(C(=O)c2ccc(C)cc2)c(O)c1
inactive: outcome [1] | Potency [2] | Potency [3] | Potency [4] | Potency [5] | Potency [6] | max activation [8] -1.42% | Potency [9]
active: Potency [7] 11 µM

CC(C)C[C@H](NC(=O)[C@H](Cc1ccccc1)NC(=O)c1cnccn1)B(O)O
active: Potency [2] 0.0422 µM | Potency [3] 0.211 µM | Potency [4] 0.0168 µM | Potency [5] 0.0067 µM | Potency [6] 0.0841 µM | Potency [7] 0.0084 µM
inactive: outcome [1] | max activation [8] -18.4% and -17.1% | Potency [9] | Potency [10]

Cc1cc(SC2=C(O)C[C@@](CCc3ccc(N)cc3)(C(C)C)OC2=O)c(C(C)(C)C)cc1CO
active: Potency [7] 30.6 µM
inactive: outcome [1] | Potency [2] | Potency [3] | Potency [4] | Potency [5] | Potency [6]

O=C(O)c1ccccc1[N+](=O)[O-]
inactive: outcome [1] | Potency [2] | Potency [3] | Potency [4] | Potency [5] | Potency [6] | Potency [7]

C1=COCCC1
inactive: outcome [1] | Potency [2] | Potency [3] | Potency [4] | Potency [5] | Potency [6] | Potency [7]

CCCCCCCCCCCCCCCCN
inactive: outcome [1] | Potency [2] | Potency [3] | Potency [4] | Potency [5] | Potency [6] | Potency [7] | max activation [8] -4.68% | Potency [9] | Potency [10]

COc1cc(CNC(=O)CCCC/C=C/C(C)C)ccc1O
inactive: outcome [1] | Potency [2] | Potency [3] | Potency [4] | Potency [5] | Potency [6]
active: Potency [7] 33.5 µM

O=C(O)c1ccc2cc(O)ccc2c1
inactive: outcome [1] | Potency [2] | Potency [3] | Potency [4] | Potency [5] | Potency [6] | Potency [7]

CC(COc1ccccc1)NC(C)C(O)c1ccc(O)cc1 (configuration not stated)
active: Potency [7] 23.7 µM
inactive: outcome [1] | Potency [2] | Potency [3] | Potency [4] | Potency [5] | Potency [6] | max activation [8] 3.54% | Potency [9] | Potency [10]

C/C(=C\C(C)CC(C)CC(C)C)C1CC(=O)OC1=O (configuration not stated)
inactive: outcome [1] | Potency [2] | Potency [3] | Potency [4] | Potency [5] | Potency [6] | Potency [7]
